# Test results reported in ChEMBL document CHEMBL3988442, “University of Dundee, Small-Polar-MMV Screening Library” (2021).
# Hit rate of the full screen: of about 48,000 compounds, about 13,000 (27%) showed an effect of 50% or more. The list shows a part of the results.
# System: Wolbachia pipientis
# Test: Anti-Wolbachia Cell-Based Screen
# Type: functional
# Set-up: scale not given: in the data most compounds retested in dose-response had high values
# Conditions: 5 µM
row,SMILES,Percent Effect
1,CC(c1cccc(S(N)(=O)=O)c1)N(C)CCCOc1ccccc1 (centres undefined),114.5%
2,O=C(O)C(F)(F)F.O=C(O)C(F)(F)F.O=C(c1ccncc1)N1CC2(CCNCC2)c2cc(Cl)ccc21,113.8%
3,CCCNC(=O)CCNC(=O)N1CCC(=Cc2ccccc2)CC1,1.443%
4,CC(C)NC(=O)C(C)S(=O)(=O)c1cc2c(cc1Cl)OCCO2 (centres undefined),-0.523%
5,OC1(CN2CCCCC2)CCN(c2ccc(C(F)(F)F)cn2)C1 (centres undefined),107.5%
6,COc1c(CNCc2ccc(C(=O)N(C)C)cc2)c(C)nn1C.Cl,-9.305%
7,N#Cc1cccnc1NCc1cccnc1N1CCCCC1,16.56%
8,CC(C)n1nc(Cn2cccc2)c2c1CN(Cc1ccoc1)C2.O=C(O)C(F)(F)F,-4.933%
9,CC(C)c1nn(C)c(N(C)C)c1CNCCC(=O)N(C)C.Cl,-2.081%
10,COCCN1CCC(c2nc3ccc(N4CCCC4)cn3n2)CC1.O=C(O)C(F)(F)F,-8.298%
11,CC(=O)NCC(=O)N1CCOC(c2cccc(N)n2)C1 (centres undefined),128.4%
12,CCOCC1CN(Cc2cnn(C)c2)Cc2ncn(CC3CC3)c21 (centres undefined),-8.097%
13,CCC(=O)N1CCC(O)(c2ncc(OC)nc2OC)CC1,-0.9107%
14,O=C(NCCc1nccs1)C1CCCN(Cc2ccco2)C1 (centres undefined),-29.34%
15,O=C(Cc1ccccc1F)NCC1CCN(CCc2ccccc2)C1 (centres undefined),-7.846%
16,Cc1cccc(CN2CCC(c3nnc(-c4scnc4C)o3)CC2)c1,109.5%
17,O=S(=O)(Cc1ccccc1)NCCNc1ccc(-n2cccc2)nn1,11.81%
18,Cn1c(CN2CCCC2)nnc1C1CCCN(C(=O)N2CCOCC2)C1 (centres undefined),-16.59%
19,O=C(c1cccs1)N1CCC(n2nc(-c3ccco3)ccc2=O)CC1,-4.214%
20,Cc1cccc(-n2c(C)cc(C(=O)N3CCn4c(C)nnc4C3)c2C)c1,1.537%
21,CCOc1cccc(CCNC(=O)Cc2ccccc2O)n1,-26.19%
22,O=C(CCN1CCCC1)N1CC[C@@H](c2ccc3ccccc3c2)[C@H](O)C1,-4.226%

row,SMILES,Percent Effect
1,COCc1noc(-c2ccc(N(C)Cc3c(C)n[nH]c3C)nc2)n1,-8.806%
2,CN(C)C(CNC(=O)c1cccc(-n2cnnn2)c1)c1ccccc1Cl (centres undefined),-8.623%
3,Cl.O=C(c1cccnc1)N1CCC2(CC1)CNc1c(F)cccc12,106.5%
4,O=C(c1cc(Br)ccc1-n1cnnn1)N1CCCCC1,184.2%
5,COc1ccc(CNC2CCCN(Cc3noc(C)n3)C2)cc1F (centres undefined),-5.655%
6,CCN1CC(C(=O)NC(C)(C)CC(C)(C)C)CC1=O (centres undefined),2.297%
7,Cc1nc(CN2CCCC(NCc3ccc4ccccc4c3)C2)no1 (centres undefined),117%
8,NC(=O)c1csc(N2CCCC(c3nc4ccccc4[nH]3)C2)n1 (centres undefined),1.485%
9,Cn1cccc1C(=O)NCc1cnc2n1CCN(CC1CCOCC1)C2.O=C(O)C(F)(F)F,19.82%
10,COCc1noc(CN2C(=O)OC[C@@H]2C(C)C)n1,-2.73%
11,Cc1cc(C)c2nc(CN3CCC(CN)C3)cc(O)c2c1 (centres undefined),-17.01%
12,COCCC1(CO)CCCN(CCCc2ccccc2)C1 (centres undefined),-2.01%
13,O=C(CC(F)(F)F)N1CCCC(c2nccn2Cc2ccncc2)C1 (centres undefined),-5.55%
14,CCC1CN(C(=O)c2cccc(O)c2)CCC(=O)N1Cc1ccccc1 (centres undefined),8.552%
15,O=C(O)C(F)(F)F.c1cncc(N2CCCC3(CCN(CC4CCCO4)CC3)C2)c1 (centres undefined),83.5%
16,CCOc1ccccc1OCC(=O)NCc1ncc(C)c(OC)c1C,8.111%
17,Cn1cc(-c2ccnc(NCC3CCN(Cc4ccccc4)C3)n2)cn1 (centres undefined),1.277%
18,CCOC1CCN(C(=O)c2c(Cl)c3ccccc3n2C)CC1,4.018%
19,O=C(O)c1cn(CC2CCCN(c3nccc4occc34)C2)nn1 (centres undefined),6.714%
20,OC(CNc1nc(C2CCCC2)nc2c1CCNCC2)C(F)(F)F (centres undefined),-10.56%
21,O=C(c1ccco1)N1CCOCC2(C1)CN(c1ccccc1)C(=O)CO2 (centres undefined),-13.67%
22,CN(C)C(=O)[C@@H]1C[C@@H]2CCN(Cc3ccc4c(c3)OCO4)C[C@@H]2O1.O=C(O)C(F)(F)F,-14.9%

row,SMILES,Percent Effect
1,Cn1cccc1CNCc1nnc2n1CCCC2C(F)(F)F (centres undefined),-16.29%
2,COc1ccc(N(C(=O)c2ccccn2)C(C)C)cc1F,1.663%
3,CCN(C)Cc1n[nH]c(=O)n1-c1ccc(C)c(C)c1,100.3%
4,O=C(O)C1(Cc2cc(-c3ccc(F)cc3F)no2)CCOCC1,-11.85%
5,Cc1nc(C)c(C(C)NC(=O)NCCNc2cccc(F)c2C#N)s1 (centres undefined),-3.673%
6,CNc1ncccc1CN1CCN(C)CC(C(N)=O)C1 (centres undefined),105.8%
7,CC(C)c1noc(-c2cccc(OCC(N)=O)c2)n1,109.4%
8,COc1c(CNC2CCCc3ccccc32)c(C)nn1C (centres undefined),-3.62%
9,Cn1ccc(C(=O)NCc2cccc(Cn3ccnc3)c2)cc1=O,0.02977%
10,CN(C)CCN1CCN(C)c2nc(-c3ccccc3)ncc2C1=O,101.9%
11,CCOCC1CN(C(=O)COc2ccccc2)Cc2cn(C)nc21 (centres undefined),-5.674%
12,Cc1cc(C)n(CC2CCCN2CCCc2nc3ccccc3o2)n1 (centres undefined),125.1%
13,CC(=O)NCc1noc2c1CN(Cc1cnn(C)c1)CC2,0.2145%
14,O=C1N(c2ccc(Cl)cc2)Cc2nc(=O)[nH]n21,-10.7%
15,O=C(NCc1ccncc1)c1ccc(Cl)cc1F,1.231%
16,CC(C)(C)NC(=O)N1CCC(Oc2ccc(C(F)(F)F)cn2)CC1,116.4%
17,CN(CCCc1cc(-c2ccc(F)cc2)n(C)n1)CC(=O)NC(N)=O,129.4%
18,O=C([C@@H]1CCCN1c1nccc(Nc2ccccc2)n1)N1CCCCC1,107.6%
19,Cc1cc(C(C)NC(=O)c2ccc(O)nc2)c(C)o1 (centres undefined),2.609%
20,O=C(Cc1ccccc1Br)NCC(=O)Nc1cn[nH]c1,-11.75%
21,Cc1c(NCc2ccccc2C#N)cccc1S(=O)(=O)NC1CC1,7.829%
22,Cc1nc(C)n(CC2CCCN2CCCc2ccccc2)n1 (centres undefined),-4.599%

row,SMILES,Percent Effect
1,CC(=O)N1CCO[C@@H]2CN(Cc3ccccc3Cl)C[C@@H]2C1.O=C(O)C(F)(F)F,111.8%
2,CN(C)c1cc(N(C)Cc2cc(C(C)(C)C)n[nH]2)ncn1,2.487%
3,O=C(NCCN1CCNCC1)c1nc2ccccc2c(=O)[nH]1,-2.833%
4,CC1CCCCN1C(=O)c1ccc2c(c1)OCCCO2 (centres undefined),-1.264%
5,Cc1ncc2c(n1)CN(Cc1nc(-c3ccsc3)oc1C)CC2,102.9%
6,Cc1ccc(N2CCN(Cc3ccccc3)C3(CCNCC3)C2=O)cn1.O=C(O)C(F)(F)F,-1.603%
7,COCCCN1CC2(CCN(C(=O)c3ccc(=O)n(C)c3)CC2)CC1=O,118.9%
8,CC(=O)N1CCCC1C(=O)NCCOc1cccc(F)c1 (centres undefined),92.85%
9,CCN(CC1CCOC1)C(=O)c1ccccc1S(=O)(=O)CC (centres undefined),111.1%
10,N#Cc1ccc(NCc2cc3n(n2)CCCN(C(=O)C2CCC2)C3)nc1,102.7%
11,CC(NCC1=Cc2cc(Cl)ccc2OC1)c1nnc2n1CCCC2 (centres undefined),8.386%
12,CCNC(=O)NC1CN(Cc2ccccc2N(C)C)C[C@@H]1OC (some centres undefined),0.7877%
13,CCc1nccn1C1CCCN(C(=O)c2ccc3[nH]nnc3c2)C1 (centres undefined),-5.197%
14,CCN1CC(C(=O)N2CCc3cc(C(N)=O)n(C)c3C2)CC1=O (centres undefined),10.03%
15,CC(=O)N1CCCC(C(=O)Nc2ccccc2Cc2ccccc2)C1 (centres undefined),4.475%
16,Cn1nc(C2CC2)c2c1NC(=O)CC2c1cc(CN2CCCC2)cs1 (centres undefined),-26.2%
17,Cc1cc(C(=O)N2CCc3ncc(CN4CCCC4)n3CC2)no1.O=C(O)C(F)(F)F,-20%
18,COc1ccnc(N2CCN(C(=O)Cc3ccsc3)CC2)n1,128.2%
19,COc1cccc(F)c1C(C)NC(=O)NCc1ccnc(C)n1 (centres undefined),15.11%
20,Cc1ccc(C(=O)N(C)CCOc2ccccc2F)c(=O)[nH]1,95.48%
21,CC(Oc1ccccc1C(F)(F)F)C(=O)NCC(N)=O (centres undefined),-1.247%
22,Cc1ccc(NC(=O)[C@H]2C[C@H](C(=O)O)CN(CC3CC3)C2)cn1,109.3%

row,SMILES,Percent Effect
1,Cc1cc(C)c(-n2cccn2)c(CN2CCOCC(CN(C)C)C2)c1 (centres undefined),9.231%
2,CN(CCc1ccccc1)C(=O)c1cccnc1OCC(F)(F)F,147.6%
3,O=C(Cn1ccnc1)N1C[C@@H]2CC[C@H](Oc3cccc(F)c3)[C@@H]2C1,109%
4,COc1cc2[nH]c(=O)c(CN3CCC[C@@H]3C(N)=O)cc2c(OC)c1OC,-9.081%
5,Cc1ccc(N2CCCC(NCc3sccc3C)C2)nn1 (centres undefined),101%
6,CCC(C)(N)c1nc(=O)c(C)c(C)[nH]1 (centres undefined),-33.14%
7,O=S(=O)(NC1CCCN(c2ncccn2)C1)N1CCCCCC1 (centres undefined),-17.91%
8,Cc1csc(Nc2cc(C3CN(C(C)C)C3)nc(C)n2)n1,95.99%
9,Cc1ccc(CNCc2cccc3cn[nH]c23)c(OC2CCOC2)c1 (centres undefined),1.328%
10,Cc1nc(CN2CCN(CC3CCOC3)Cc3cccnc32)cs1.O=C(O)C(F)(F)F.O=C(O)C(F)(F)F.O=C(O)C(F)(F)F (centres undefined),-0.3757%
11,Cc1ccc(NC2CCN(C(=O)CCCc3ccccn3)CC2)nn1,17.2%
12,CCOCc1nn(CC2CC2)c2c1CN(Cc1ccco1)CC2.O=C(O)C(F)(F)F,-45.76%
13,CCC(CC)c1cc(CNC(=O)N2CCOC(C)C2)on1 (centres undefined),0.178%
14,CN(C)S(=O)(=O)N1C[C@@H](OCc2ccccn2)[C@H]2OCCC[C@H]21,-8.506%
15,Cc1cncc(C2CCCN(C(=O)c3cnco3)C2)n1 (centres undefined),133.2%
16,CN1CCN(c2ccc(NC(=O)c3ccoc3)c(C(F)(F)F)c2)CC1,7.046%
17,Cc1nnc2n1CCN(Cc1csc(Cc3ccccc3)n1)C2,-6.731%
18,CS(=O)(=O)N1CCc2[nH]cnc2C12CCN(C(=O)c1ccccc1)CC2,-3.54%
19,Cc1ccccc1N1CCCN(C(=O)CCCn2ccnc2C)CC1,7.495%
20,Cc1cn2c(n1)CCC(NC(=O)c1c[nH]c(C)n1)C2 (centres undefined),3.74%
21,CCc1nnc(CN2CCCN(C(=O)c3ccccn3)CC2)o1,-2.51%
